Results on 17 molecules are retold here after PubChem BioAssay.

Unmarked numbers belong to inactive results. The rule behind the calls is not given here.

By inhibition is commonly meant the change of the read-out against control, counted positive when it falls.

Chain of Pantothenate synthetase (Mycobacterium tuberculosis (strain ATCC 25618 / H37Rv)) (P9WIL5 whole entry, looked up): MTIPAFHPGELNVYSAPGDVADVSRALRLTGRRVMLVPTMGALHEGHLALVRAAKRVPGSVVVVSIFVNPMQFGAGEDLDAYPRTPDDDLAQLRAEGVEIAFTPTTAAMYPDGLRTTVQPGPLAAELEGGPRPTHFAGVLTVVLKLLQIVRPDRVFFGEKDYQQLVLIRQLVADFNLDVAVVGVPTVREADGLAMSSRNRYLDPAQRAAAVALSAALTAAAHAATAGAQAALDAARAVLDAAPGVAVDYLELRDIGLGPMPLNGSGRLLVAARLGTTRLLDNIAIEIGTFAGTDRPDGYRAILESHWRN

This assay addresses Pantothenate synthetase (Mycobacterium tuberculosis (strain ATCC 25618 / H37Rv)) (UniProt P9WIL5). In words: Recombinant Mtb pantothenate synthetase (PanC) inhibitors, coupled enzyme, confirmatory (AID 375).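 Note: 0% = full reaction with vehicle and 100% = no enzyme background.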 As to conditions: coupled enzyme assay; at 10 µM, active compounds read high.
For `COCCN(Cc1cc2cccc(C)c2[nH]c1=O)C(=O)c1ccccc1`, the inhibition is 0%.
As for `COc1cc2[nH]c(=O)n(CCC(=O)N3CCc4ccccc4C3)c(=O)c2cc1OC`, the figure is 0%.
As for `N#Cc1c(NC(=O)CSc2nnnn2C2CCCC2)sc2c1CCCC2`, the figure is 7%; as for `CCOC(=O)C1CCN(Cc2ccc(F)c(Br)c2)CC1`, 0%; as for `Nc1nc(-c2ccccc2Br)cs1`, 3%.
For the molecule `CC1CCN(S(=O)(=O)c2cccc(C(=O)Nc3ccccn3)c2)CC1`, the inhibition was 0%.
Regarding `COc1ccc(-c2nc3c(c(=O)n(C)c(=O)n3C)n2CC2CC(c3ccccc3)=NO2)cc1OC` (configuration not stated), the inhibition was 1%.
As for `CCCCN(C)CCCNC(=O)CC1Oc2ccccc2NC1=O` (configuration not stated), the figure is 6%; as for `O=C(O)c1ccc(CSc2ncn[nH]2)cc1`, 1%.
Consider `COc1ccc2nc(CC(C)(C)CC(=O)O)c[n+]([O-])c2c1`, for which the inhibition was 10%.
Take `CC(=O)Nc1ccc(Cc2ccncc2)cc1`: the inhibition is 0%.
As for `CCOC(=O)Cn1c(CN2CCN(c3cccc(Cl)c3)CC2)nc2c1c(=O)[nH]c(=O)n2C`, the figure is 0%; as for `CCN(CC)CCCN1C(=O)C(=O)/C(=C(/O)c2ccc3c(c2)OCO3)C1c1ccccn1` (configuration not stated), 1%.
Under `O=C(OCc1nnc(-c2ccccc2)o1)c1ccc(S(=O)(=O)NCc2ccco2)cc1` stands 0%.
Under `Cc1nc2nc(Cc3ccccc3)[nH]n2c(=O)c1Cc1ccccc1` stands 5%; under `CCCCN(c1ccccc1)S(=O)(=O)c1ccc2c(c1)CCN2C(=O)CCC(=O)O`, 0%.
On to `COc1ccc(Cc2nnc(NC(=O)Cc3cccs3)s2)cc1`, for which the inhibition was 0%.
